From PubChem BioAssay
Sampled rows, rich in hits. Any-hit rate of the full collection: about 6.7%.
KB-V1 cytotox: qHTS assay for MDR1-selective chemotherapeutics: Primary screen using the drug-selected MDR subline cells KB-V1; AID 1347076, 2019; Potency, µM (top dose mostly 46.1 µM), most hits filed as cytotoxic; KB-V1 MDR cells viability, CellTiter-Glo, 72 h; 3.4% of 400,000 active; also: % is scaled to controls: 0 for no effect and ±100 for the full control effect; nearly all actives have a fitted effect of over 60% in size
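Cytotoxicity via CellTiter-Glo luminescence after 72 h compound exposure at 37 degrees C. Cells: drug-selected KB-V1 line, DMEM phenol-red free plus 10% FBS. Compounds tested at multiple concentrations; normalized data fitted to concentration-effect curves.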
PINK1 modulator: A Quantitative High throughput Screen to Identify Chemical Modulators of PINK1 Expression; PINK1 immunofluorescence, high-content cytometry, 24 h; Potency, µM (top dose mostly 76.6 µM), without a hit: top-dose activation (PINK1 increase), usual class: activators; 0.2% of 410,000 active; AID 624263, 2012; active = well fitted activation curve with a large enough effect; inconclusive = small, poorly fitted or top-dose-only effect; cell line not stated here; also: % of control where 0% means no effect; nearly all actives have a fitted effect of over 65% in size
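Stable cell line treated 24 h with compounds at 5 concentrations (CCCP controls), then fixed and immunostained for PINK1 plus nuclear and cell stains; PINK1 immunofluorescence quantified by laser-scanning microplate cytometry.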
MCF10A rerep: A quantitative high throughput screen for small molecules that induce DNA re-replication in MCF 10a normal breast cells; MCF 10A DNA re-replication, Hoechst nuclear intensity, 48 h; Potency, µM (top dose mostly 46.1 µM), for inactives: at the top dose activity, positive = re-replication, most hits filed as activators; 2.9% of 350,000 active; AID 624296, 2012; also: % of control where 0% means no effect; nearly all actives have a fitted effect of over 50% in size
SW480 rerep: A quantitative high throughput screen for small molecules that induce DNA re-replication in SW480 colon adenocarcinoma cells; SW480 DNA re-replication, Hoechst DNA content imaging, 48 h; Potency, µM (titrated, usually from 46.1 µM), without a hit: top-dose re-replication activation, most hits filed as activators; 1.8% of 340,000 active; AID 624297, 2012; also: % of control where 0% means no effect; nearly all actives have a fitted effect of over 55% in size
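Hoechst fluorescence of nuclei (405 nm excitation, 500-530 nm emission) measured by plate-scanning imager after 48 hr compound exposure at 37 C; re-replication scored as increased number of nuclei with elevated intensity.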
KB-3-1 tox: qHTS assay for MDR1-selective chemotherapeutics: Primary screen using the parental adenocarcinoma cell KB-3-1; KB-3-1 viability, CellTiter-Glo ATP luminescence, 72 h; Potency, µM (series often up to 46.1 µM), actives largely listed as cytotoxic; 1.4% of 400,000 active; AID 1347075, 2019; also: % is scaled to controls: 0 for no effect and ±100 for the full control effect; nearly all actives have a fitted effect of over 60% in size
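Cells are dispensed, compounds pinned in, plates held at 37 °C for 72 h, then CellTiter-Glo is added and luminescence read after 10 minutes. Cell line: parental KB-3-1 in phenol-red-free DMEM, 10% FBS.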
An asterisk follows results filed as active; i = inactive; ? = inconclusive; . = not tested or not shown; [ ] = another dose, or the depositor's remark. Unless noted, calls follow the shape of the dose curve; as a rule, active = well fitted curve in the direction sought with a large enough effect; inconclusive = small, poorly fitted or top-dose-only effect, or another doubt; inactive = no such curve, though single readings can be large; an effect the other way counts as inactive or inconclusive. Potency is read from the fitted curve at half-maximal effect.

SMILES	KB-V1 cytotox	PINK1 modulator	MCF10A rerep	SW480 rerep	KB-3-1 tox
Cc1ccc(-c2cc(-c3ccc(F)cc3)c(C#N)c(N)n2)o1	i	10.8%	4.11µM*	20.6µM*	i
COCCCn1c(SCc2ccccc2F)nc2c(sc3ccccc32)c1=O	i	16.1%	.	.	i
CCCCN(Cc1cc2ccccc2[nH]c1=O)S(=O)(=O)c1ccc(C)cc1	i	2.6%	-0.9%	5.7%	?
Cc1ccccc1OCC(=O)Nc1ccccc1NC(=O)c1ccco1	i	6.6%	12.5%	1.5%	i
CCCCN(CC)CCCNC(=O)c1sc2nc(C)cc(C)c2c1-n1cccc1	.	0.3%	.	.	.
CCOC(=O)c1c(NC(=O)CSc2nc3ccccc3s2)sc(C(C)=O)c1C	20.6µM*	-0.8%[38.3 µM]	3.4%	-2.3%	i
COc1cc2nc(Nc3ccc(C)c(Cl)c3)nc(N)c2cc1OC	?	-3.7%	20.6µM*	20.6µM*	i
Cc1c(C)c2cc3c(c(C)c2oc1=O)OCN(CCc1ccc(F)cc1)C3	i	0.1%	.	.	i
O=C(NCC(c1ccco1)N1CCc2ccccc21)C(=O)Nc1ccccc1 (centres undefined)	i	8.7%	11.8%	-476.4%	i
C=CCn1c(COc2ccccc2F)nnc1SCC(=O)c1c[nH]c2ccccc12	13µM*	0.1%	17.3%	-5.6%	?
Cc1ccc(NC(=O)CSCC(=O)N(C)CC(=O)Nc2cccc3ccccc23)cc1	i	-2.1%	7.6%	-23.0%	i
COc1cc(NC(=O)Nc2nc(C(N)C3CCCCC3)cs2)cc(OC)c1OC (centres undefined)	i	-1.1%	.	.	?
COc1ccccc1CN1CCC2(CC1)CCN(C(=O)c1cc(C(F)(F)F)cc(C(F)(F)F)c1)CC2	.	0.8%	.	.	.
CCOC(=O)/C(=N\Nc1ncnc2ccccc12)c1ccc(C)cc1	?	-3.3%	15.4%	?	i
COc1ccc(-c2cc(-c3nnc(COC(=O)C4CC4)o3)c3ccccc3n2)cc1OC	?	0.9%	?	20.6µM*	?
Cc1ccc(-c2cc(C(F)(F)F)n3nc(C(=O)N4CCN5CCCC5C4)cc3n2)cc1 (centres undefined)	i	3.9%	?	?	i
N=C1SCC(=O)N1/N=C/c1ccccc1	6.51µM*	-0.3%	23.0%	?	7.31µM*
Cc1oc(-c2ccccc2Cl)nc1CSc1nc2ncccc2[nH]1	.	0.7%	.	.	.
COc1ccc(CNCCC(c2ccc(OC(C)C)cc2)C(C)C)cc1OC (centres undefined)	5.17µM*	?	?	?	?
O=c1cc2c(n[nH]1)-c1ccccc1CC2	?	-3.0%	-1.9%	-12.7%	1.3µM*
COc1ccc(-n2c(NC(=O)c3ccco3)c(C#N)c3nc4ccccc4nc32)cc1	20.6µM*	-0.6%	8.2µM*	18.4µM*	?
Cc1ccccc1-c1nc(CS(=O)(=O)CC(=O)NCCCc2ccccc2)c(C)o1	i	1.0%	.	.	i
O=C(NCC1Cc2cc(F)cc(-c3cnccn3)c2O1)c1cccc(-c2ccccc2F)c1 (centres undefined)	.	1.0%	.	.	.
N#Cc1c(-c2ccccc2)cc(-c2cccs2)nc1SCC(=O)O	i	-2.6%	28.9%	-2.2%	i
Cc1ccc(N2CC(C(=O)Nc3ccc(S(=O)(=O)Nc4ncccn4)cc3)CC2=O)cc1C (centres undefined)	i	0.8%	-3.1%	0.3%	i
SMILES	KB-V1 cytotox	PINK1 modulator	MCF10A rerep	SW480 rerep	KB-3-1 tox
CCOC(=O)c1cc(C(C)C)sc1NC(=O)COC(=O)CCS(=O)(=O)c1ccccc1	18.4µM*	0.5%	15.6%	?	i
Cc1cc(NC(=O)CSc2nnc(-c3ccccc3)c(-c3ccccc3)n2)no1	5.17µM*	2.0%	11.6µM*	3.66µM*	7.31µM*
Cc1cs/c(=N\N=C\c2ccccc2)n1Cc1ccco1	16.4µM*	1.4%	?	-4.0%	?
O=C1CC(CC(=O)N2CC3CCCC2C3)(c2cccc(F)c2)C(=O)N1Cc1cccnc1 (centres undefined)	.	0.5%	.	.	.
Cc1ccc(NC(=O)c2cc(C)n(-c3cccc(C)c3)c2C)cc1	?	29.0%	?	?	i
O=C(c1cccs1)N(Cc1cc2ccccc2[nH]c1=O)c1ccccc1	5.17µM*	-0.2%	-69.9%	0.5%	?
Cc1occc1C(=O)Nc1cccc(C(F)(F)F)c1	i	-3.2%	1.5%	-1.6%	i
O=C(c1ccco1)N(CCC(c1ccccc1)c1ccco1)Cc1ccc(F)cc1 (centres undefined)	7.31µM*	0.9%[38.3 µM]	10.3µM*	?	i
COc1ccc(CCNc2nc(C)nc3c2oc2ccccc23)cc1OC	16.4µM*	0.0%	?	6.7%	?
O=C(CN1CCC(n2nnc3cc(F)ccc32)CC1)NC1CCCCC1	20.6µM*	-1.7%	16.2%	0.3%	i
O=C(CN1C(=O)NC2(CCCCC2)C1=O)N1CCN(S(=O)(=O)c2ccc(Cl)s2)CC1	i	-0.5%	1.6%	-30.2%	i
Cc1c(Cl)cccc1NC(=O)Nc1nnc(N2CCCCCC2)s1	i	-0.2%	.	.	i
O=C(NCc1cccnc1)Nc1cccc(Cl)c1Cl	i	1.6%	6.5%	14.1%	i
Cc1nn(-c2ccccn2)c2c1C(c1ccsc1)C1=C(CCCC1=O)N2 (centres undefined)	3.66µM*	-0.2%	27.9%	?	?
CC(=O)c1cccc(NC(=O)c2cccc3c(-c4cnn(C)c4)coc23)c1	?	6.7%	.	.	i
COc1ccc(/C=C/c2cc(C(F)(F)F)[nH]c(=O)n2)cc1OC	i	-2.7%	?	16.4µM*	?
CC1CCN(C(=S)NCCc2ccccc2)CC1	23.1µM*	-0.8%[38.3 µM]	-3.0%	3.7%	i
O=C(Nc1nc2c(s1)CCCC2)c1cc(-c2ccccc2)nc2ccccc12	13µM*	7.1%	7.9%	.	i
